Reference: the supplement of paper PMC9262897, “Low-cost anti-mycobacterial drug discovery using engineered E. coli” (Nature Communications, 2022)
Where a name gives a salt, the structure may show the parent alone. ± gives the standard deviation of the averaged measurements.

System: E. coli TESEC Mtb Asd
Experiment: growth (OD600 after 10 h); higher = more growth (less inhibition)
Settings: arabinose induction (level): High; compound 0.1 mM; raw OD600 reference: median of DMSO wells 0.331, cell-free background 0.041
Method: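 TESEC E. coli strains in which the native enzyme is deleted and replaced by arabinose-inducible Mtb Asd, DapB, CysH or TrpD, each grown in its selective medium. Strains were screened against the Prestwick library at 0.1 mM and 1% DMSO in 384-well format at low and high arabinose induction. Growth is read as OD600 after 10 h in triplicate.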

Compared with `CN1CCc2c(c3ccccc3n2Cc2ccccc2)C1` [Mebhydroline 1,5-naphtalenedisulfonate], `CN1CCCC(CC2c3ccccc3Sc3ccccc32)C1` (stereo not given) [Metixene hydrochloride] is lower in growth: 0.179 ± 0.014 for the first, 0.0629 ± 0.015 for the second.

First: C[C@@H](O[C@H]1OCCN(Cc2n[nH]c(=O)[nH]2)[C@H]1c1ccc(F)cc1)c1cc(C(F)(F)F)cc(C(F)(F)F)c1 [Aprepitant]
Second: COc1ccc(-c2ccc3cc(C(=O)O)ccc3c2)cc1C12CC3CC(CC(C3)C1)C2 [Adapalene]
The growth of the first is lower: 0.0693 ± 0.0052 for the first, 0.231 ± 0.0037 for the second.

`COc1cccc(N(C)C(=S)Oc2ccc3c(c2)CCCC3)n1` [Liranaftate] and `O=C(Oc1cccc2cccnc12)c1ccccc1` [Benzoxiquine] are within error of each other in growth: 0.297 ± 0.025 for the first, 0.316 ± 0.12 for the second.

Compared with `Oc1c(Cl)cc(Cl)c(Cl)c1Cc1c(O)c(Cl)cc(Cl)c1Cl` [Hexachlorophene], `Clc1ccc(COC(Cn2ccnc2)c2ccc(Cl)cc2Cl)c(Cl)c1` (stereo not given) [Miconazole] is lower in growth: 0.0582 ± 0.0021 for the first, 0.0471 ± 0.00055 for the second.

`CC1(C)S[C@@H]2[C@H](NC(=O)[C@H](N)c3ccccc3)C(=O)N2[C@H]1C(=O)O` [Ampicillin trihydrate] and `CC(=O)OCC1=C(C(=O)O)N2C(=O)[C@@H](NC(=O)Cc3cccs3)[C@H]2SC1` [Cephalothin sodium salt] are within error of each other in growth: 0.388 ± 0.056 for the first, 0.421 ± 0.021 for the second.

`CCC(=O)O[C@]1(C(=O)SCF)[C@H](C)C[C@H]2[C@@H]3C[C@H](F)C4=CC(=O)C=C[C@]4(C)[C@@]3(F)[C@@H](O)C[C@@]21C` [Fluticasone propionate] and `C[C@@H]1C[C@H]2[C@@H]3C[C@H](F)C4=CC(=O)C=C[C@]4(C)[C@@]3(F)[C@@H](O)C[C@]2(C)[C@@]1(O)C(=O)COC(=O)C(C)(C)C` [Flumethasone pivalate] are within error of each other in growth: 0.258 ± 0.058 for the first, 0.256 ± 0.022 for the second.

`CCCC(=O)Nc1ccc(OCC(O)CNC(C)C)c(C(C)=O)c1` (stereo not given) [Acebutolol hydrochloride] and `COC(=O)CCc1ccc(OCC(O)CNC(C)C)cc1` (stereo not given) [Esmolol hydrochloride] are within error of each other in growth: 0.264 ± 0.04 for the first, 0.242 ± 0.013 for the second.

`CC(C)(C)NC[C@H](O)COc1cccc2c1CCCC2=O` [(-) -Levobunolol hydrochloride] and `CC(C)NCC(O)c1ccc(O)c(O)c1` (single isomer, unassigned; (+)) [(+)-Isoproterenol (+)-bitartrate salt] are within error of each other in growth: 0.401 ± 0.085 for the first, 0.328 ± 0.028 for the second.

Going from `O=c1[nH]cnc2c1ncn2[C@H]1CC[C@@H](CO)O1` [Didanosine] to `C[C@]12C[C@H](O)[C@H]3[C@@H](CCC4=CC(=O)CC[C@@]43C)[C@@H]1CC[C@@H]2C(=O)CO` [Corticosterone], the growth rises from 0.157 ± 0.0043 to 0.235 ± 0.059.

Going from `C[C@@H]1CCC[C@H](C)N1NC(=O)c1ccc(Cl)c(S(N)(=O)=O)c1` [Clopamide] to `CCCc1nn(C)c2c(=O)[nH]c(-c3cc(S(=O)(=O)N4CCN(C)CC4)ccc3OCC)nc12` [Sildenafil], the growth falls from 0.283 ± 0.036 to 0.233 ± 0.013.

First: O=C1[C@H]2CCCC[C@H]2C(=O)N1CCCCN1CCN(c2nsc3ccccc23)CC1 [Perospirone]
Second: CC[N+](CC)(CC)CCC(O)(c1ccccc1)C1CCCCC1 (stereo not given) [Tridihexethyl chloride]
The growth of the first is lower: 0.188 ± 0.026 for the first, 0.349 ± 0.028 for the second.

`C[C@H]1O[C@H](O[C@H]2[C@H](O)[C@@H](O)[C@@H](O[C@@H]([C@H](O)[C@@H](O)C=O)[C@H](O)CO)O[C@@H]2CO)[C@H](O)[C@@H](O)[C@@H]1N[C@H]1C=C(CO)[C@@H](O)[C@H](O)[C@H]1O` [Acarbose] and `CC(C)(C)C(=O)OCOC(=O)[C@@H]1N2C(=O)[C@@H](/N=C/N3CCCCCC3)[C@H]2SC1(C)C` [Pivmecillinam hydrochloride] are within error of each other in growth: 0.322 ± 0.026 for the first, 0.323 ± 0.028 for the second.

`O=P(O)(O)C(O)(Cn1ccnc1)P(=O)(O)O` [Zoledronic acid hydrate] and `N#Cc1cc(NC(=O)C(=O)O)c(Cl)c(NC(=O)C(=O)O)c1` [Lodoxamide] are within error of each other in growth: 0.257 ± 0.083 for the first, 0.228 ± 0.029 for the second.

`CC1=Nc2ccc(Cl)cc2S(=O)(=O)N1` [Diazoxide] and `Cc1c(O)c(=O)n(-c2ccccc2)n1C` [Antipyrine, 4-hydroxy] are within error of each other in growth: 0.369 ± 0.022 for the first, 0.338 ± 0.034 for the second.

Compared with `COCCCOc1ccnc(C[S+]([O-])c2nc3ccccc3[nH]2)c1C` (stereo not given) [Rabeprazole Sodium salt], `CC(CN(C)C)CN1c2ccccc2Sc2ccccc21` (stereo not given) [Trimeprazine tartrate] is lower in growth: 0.423 ± 0.028 for the first, 0.175 ± 0.028 for the second.

`O=C(O)c1cc(/N=N/c2ccc(S(=O)(=O)Nc3ccccn3)cc2)ccc1O` [Sulfasalazine] and `Cc1ccc(O)c([C@H](CCN(C(C)C)C(C)C)c2ccccc2)c1` [Tolterodine tartrate] are within error of each other in growth: 0.314 ± 0.065 for the first, 0.245 ± 0.032 for the second.

Going from `COc1cc(C)c(/C=C/C(C)=C/C=C/C(C)=C/C(=O)O)c(C)c1C` [Acitretin] to `Cc1cc(C(C)(C)C)c(O)c(C)c1CC1=NCCN1` [Oxymetazoline hydrochloride], the growth rises from 0.137 ± 0.015 to 0.372 ± 0.07.

Going from `CCC1(c2ccccc2)C(=O)NCNC1=O` [Primidone] to `Cc1cc(-c2ccccc2)nnc1NCCN1CCOCC1` [Minaprine dihydrochloride], the growth falls from 0.448 ± 0.024 to 0.212 ± 0.028.

Going from `CC(C)N1CCN(c2ccc(OCC3COC(Cn4cncn4)(c4ccc(Cl)cc4Cl)O3)cc2)CC1` (stereo not given) [Terconazole] to `CN1CCCN(C(c2ccccc2)c2ccc(Cl)cc2)CC1` (stereo not given) [Homochlorcyclizine dihydrochloride], the growth falls from 0.252 ± 0.021 to 0.123 ± 0.011.

`NC[C@H]1CC[C@H](C(=O)O)CC1` [Tranexamic acid] and `COc1ccc(C[C@@H]2c3cc(OC)c(OC)cc3CC[N@+]2(C)CCC(=O)OCCCCCOC(=O)CC[N@@+]2(C)CCc3cc(OC)c(OC)cc3[C@H]2Cc2ccc(OC)c(OC)c2)cc1OC` [Cisatracurium besylate] are within error of each other in growth: 0.381 ± 0.056 for the first, 0.307 ± 0.04 for the second.
